A selection: hits, their analogues and other compounds. The true share with any hit is near 5.7%.
AHR activator – activates the human aryl hydrocarbon receptor; AHR-responsive luciferase reporter cells, luminescence; activation, % at 5 µM; 320,000 compounds, 2.5% hits; in the data active means activation above about 47%;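 further: 0% = vehicle wells and 100% = reference agonist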
hcDAF-12 act – H. contortus DAF-12 activation, primary screen; HEK293 hcDAF-12 lit1-tk-luc reporter, luminescence; 0% DMSO, 100% Δ7-dafachronic acid; activation, % at 6.8 µM; 370,000 compounds, 1.4% hits; AID 652067;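 active means activation above the mean of all tested compounds plus 3 SD, cut at about 5.5% in these data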;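 further: 100% = response to 3 µM Δ7-dafachronic acid high control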
DAX1 inh-1 – inhibitors of DAX1 repression of SF-1 activated StAR promoter; HEK293T StAR-luciferase reporter, SF-1/DAX-1 repression relief; AID 652010; 370,000 compounds, 1.1% hits; inhibition, % at 6.8 µM;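 active means inhibition above the mean over all tested compounds plus 3 SD, cut at about 3.6% in these data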;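 further: 0% = DAX-1 cells with DMSO and 100% = cells lacking DAX-1 with DMSO; higher inhibition means more luminescence from relief of DAX-1 repression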
DAX1 inh-2 – NR0B1 (DAX1) inhibition. 340,000 compounds, 0.99% hits. HEK293 Gal4-DAX1 luciferase reporter, luminescence. inhibition, % at 6.75 µM. AID 504766;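 active means inhibition above the mean over all tested compounds plus 3 SD, cut at about 4.2% in these data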;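 further: 0% = DAX1-transfected cells with DMSO and 100% = empty-vector control cells with DMSO; inhibition shows as a rise in luminescence from relieved DAX1 repression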
Target sequence (P51843 207-470 limits assumed): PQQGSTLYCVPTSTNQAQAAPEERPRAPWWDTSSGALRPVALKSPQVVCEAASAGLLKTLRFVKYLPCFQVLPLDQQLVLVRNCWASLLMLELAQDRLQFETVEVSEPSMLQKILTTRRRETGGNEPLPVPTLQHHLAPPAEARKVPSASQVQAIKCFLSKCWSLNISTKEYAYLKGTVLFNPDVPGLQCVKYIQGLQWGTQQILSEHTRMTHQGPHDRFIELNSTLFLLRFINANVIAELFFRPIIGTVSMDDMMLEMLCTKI
ssDAF-12 act – activators of S. stercoralis DAF-12 nuclear receptor | activation, % at 6.8 µM | HEK293 ssDAF-12/GRIP1 lit1-tk-luc reporter, luminescence; % of 3 µM dafachronic acid response | 370,000 compounds, 1% hits;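 active means activation above the mean over all tested compounds plus 3 SD, cut at about 0.9% in these data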;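 further: 0% = DMSO-only wells and 100% = 3 µM delta7-dafachronic acid wells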
hgDAF12 agonist – hgDAF-12 agonism, primary luciferase screen; 370,000 compounds, 1.8% hits; activation, % at 6.8 µM; AID 687014; HEK293 GAL4-hgDAF12 UAS-luciferase reporter, agonist luminescence; normalized to butyrate control;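 active means activation above a cutoff set at the mean of all screened compounds plus 3 SD, cut at about 10% in these data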;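 further: 0% = DMSO wells and 100% = sodium butyrate wells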
LXRb hcDAF ctr – counter-screen for hcDAF-12 agonists: agonists of human LXR-beta | 3,400 tested, under 10 active | HEK293 Gal4-LXR tk-luc reporter, luminescence, 24 h; normalized: DMSO 0%, positive control 100% | activation, % at 6.8 µM | shares compounds with hcDAF-12 act;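 active means mean percent activation of the reporter above a cutoff set as the average over tested compounds plus their standard deviation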
hcDAF12 ag – hcDAF-12 agonism, confirmation assay; shares compounds with hcDAF-12 act; HEK293 hcDAF-12 lit1-tk-luc reporter, luminescence; % of Δ7-dafachronic acid response; activation, % at 6.8 µM; 3,400 compounds, 61% hits; AID 743032;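 active means mean activation across triplicate tests above the threshold derived from the earlier primary screen, cut at about 5.5% in these data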;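 further: 0% = DMSO only wells and 100% = 3 µM Δ7-dafachronic acid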
* hit, by the source's call; · = no result shown.

SMILES	AHR activator	hcDAF-12 act	DAX1 inh-1	DAX1 inh-2	ssDAF-12 act	hgDAF12 agonist	LXRb hcDAF ctr	hcDAF12 ag
O=C(Nc1ccccc1)C(=O)Nc1cccnc1	-5	9.3*	3	1	1	10	1	5
S=c1[nH]nc(-c2n[nH]c3c2CCC3)n1N=Cc1c[nH]c2ccccc12	·	-1	1	·	-1	-5	·	·
Cc1c(C(=O)NC2CCCCC2)oc2ccc(F)cc12	43	18*	1	4	1	10*	1	8.3*
O=S(=O)(Nc1ccccc1)c1ccc(-c2csnn2)cc1	1	-1	0	-2	-1	-4	·	·
CN(C)c1nc(C(=O)Nc2ccccc2)nc(N(C)C)n1	27	6.7*	0	1	-1	1	0	1
CN(/N=C/c1c[nH]c2ccccc12)c1cnn(-c2ccc(F)c(Cl)c2)c(=O)c1Cl	11	7.2*	1	-1	1	3	0	1
CCN(CC)CCn1c(=N)n(CC(=O)c2ccc(C)cc2)c2ccccc21	25	8.2*	1	3	1.2*	5	0	5
O=C(C[n+]1ccc(C(=O)N/N=C/c2ccc(OCc3ccccc3)cc2)cc1)c1ccccc1	4	7.5*	0	0	0	5	0	2
Cc1ccc(/C=C/c2nnc(-c3ccccc3)o2)cc1	3	7.3*	2	1	1.7*	9	0	3
CSc1nc(=S)n(Cc2ccccc2)c(C)c1C(C)=O	4	9.1*	1	0	-1	0	0	1
CNC(=O)C(=O)N/N=C/c1ccc(Br)cc1	9	1	2	0	-2	2	·	·
COC(=O)c1cccc(C(=O)Nc2ccc(C)cc2)n1	12	7.1*	3	0	1.0*	8	0	7.5*
CC(C)n1cnnc1SCC(=O)NNC(=O)COc1ccc(Cl)cc1	2	-1	0	2	0	2	·	·
O=C(Nc1ccc(F)c(Cl)c1)c1cccnc1	15	0	0	1	-1	4	·	·
COc1ccccc1C(=O)N1CCCC(C)(C(=O)NS(=O)(=O)C2CC2)C1 (stereo not given)	·	0	0	·	-1	-1	·	·
Cc1cc(C)cc(NC(=S)NC2CC3CCC(C2)N3Cc2ccco2)c1 (stereo not given)	-2	0	0	0	-2	1	·	·
c1ccc(SC23CCCCN(CCC2)[C@]32CO2)cc1 (stereo not given in full)	·	0	0	·	0	1	·	·
COc1cccc(C(=O)Nc2cccc(C(C)=O)c2)c1	35	0	2	2	-1	7	·	·
CC1CCCCN1CCCNC(=O)c1ccc(N2CCCC2=O)cc1 (stereo not given)	-3	8.6*	1	1	-1	2	0	0
CCOc1ccccc1-c1cc(NC)ncn1	·	-2	0	·	0	-2	·	·
O=C(Nc1ccccn1)c1ccco1	2	8.5*	1	3	-1	3	0	2
CCn1c(=O)c(C(=O)Nc2ccc(C)cc2)c(O)c2ccccc21	24	8.7*	1	3	0	2	0	5
O=C(NC(=S)Nc1cc([N+](=O)[O-])ccc1Cl)c1ccccc1	71*	6.6*	1	1	0	5	0	6.0*
O=C(Nc1nnc(Cc2ccc(Cl)cc2)s1)C1CCCO1 (stereo not given)	4	-1	1	2	-2	-2	·	·
O=C(Nc1ccccc1)n1cc(-c2ccccn2)c(N2CCOCC2)n1	14	7.2*	1	0	2.2*	6	0	4
SMILES	AHR activator	hcDAF-12 act	DAX1 inh-1	DAX1 inh-2	ssDAF-12 act	hgDAF12 agonist	LXRb hcDAF ctr	hcDAF12 ag
Cc1ccc(C(=O)N/N=C\c2ccccn2)cn1	5	0	0	2	-2	1	·	·
CC1(C)NC(=O)N(CCC(=O)Nc2cc(C(F)(F)F)ccc2Cl)C1=O	5	-1	-1	0	-1	-2	·	·
O=C(C1=C(O)C(=O)N(CCN2CCOCC2)C1c1cccc(F)c1)c1cc2ccccc2o1 (stereo not given)	8	8.3*	0	0	0	1	0	3
CC(=O)Oc1ccc2occ(C(=O)c3ccccc3)c2c1	-3	4	1	·	0	9	·	·
COC(=O)c1oc2ccccc2c1NC(=O)c1ccccc1O	2	0	-1	0	-1	-1	·	·
Cc1sc2nc(COC(=O)CNC(=O)c3ccc(C(C)(C)C)cc3)[nH]c(=O)c2c1C	10	2	0	0	-1	2	·	·
Cc1ccc2nc(-c3ccc(NC(=S)NC(=O)C(C)C)cc3)sc2c1	-2	4	2	2	0	5	·	·
Cc1cccc(C(=O)NNC(=O)/C=C/C(=O)O)c1	21	8.6*	1	1	1	6	0	5
O=S(=O)(Nc1ncccn1)c1ccc(F)cc1	·	1	0	0	-1	0	·	·
CNc1c2cccc(C)c2nc2c(C(=O)NCCN(C)C)cccc12	·	38*	-5	4	4.1*	9	0	-4
Cn1c(=N)n(CC(=O)c2ccccc2)c2ccccc21	40	18*	3	·	2.5*	11*	2	25*
O=C(Nc1ccccc1)Nc1ccc(Br)cc1F	10	-1	0	-2	-1	7	·	·
CC(Sc1c[nH]c2ccccc12)C(=O)O (stereo not given)	7	8.5*	1	1	0	1	0	5
O=C(NCc1ccccc1)c1cncc(Br)c1	2	2	1	-2	0	1	·	·
CC(=O)c1sc(NC(=O)C(C)Oc2ccc3c(C)cc(=O)oc3c2)nc1C (stereo not given)	-2	-1	-3	-1	-1	-4	·	·
N=c1oc2ccccc2cc1-c1nc(-c2ccccc2)cs1	59*	11*	2	2	1.1*	7	0	3
Cc1noc(C)c1S(=O)(=O)N(CC(=O)N1CCn2c1nc1ccccc12)c1ccc(C(C)C)cc1	9	8.4*	0	3	0	-3	0	5

Screening data: PubChem, The Scripps Research Institute Molecular Screening Center
